This is a sample that favours compounds with a hit; in the whole collection about 3.2% have one here.
Nrf2 block – Nrf2 pathway inhibition; 360,000 compounds, 2.1% hits; A549 ARE-Fluc reporter, luciferase luminescence, 18-24 h; AID 504444; Potency, µM (highest dose often 46 µM), actives largely listed as inhibitors; note: nearly all actives have a fitted effect of over 60% in size
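In this cell-based qHTS, ARE-driven firefly luciferase in A549 cells reports Nrf2 activity; the luminescent signal after BugLite lysis is the measured value, with a prior CellTiter-Fluor read for cell health.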
BRCA1 expr act – BRCA1 expression activation; Potency, µM (series often up to 46.1 µM), actives largely listed as activators; MCF7-BRCA1-FFLuc reporter, luminescence, 48 h; response scale: scaled: vehicle 0%, 10 µM genistein 100%; AID 624202; 380,000 compounds, 1.1% hits; note: nearly all actives have a fitted effect of over 80% in size
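Compounds are tested at multiple concentrations on MCF7 BRCA1-luciferase reporter cells seeded at 2000 per well; after 48 h, a single luminescence end-point is taken and curves fitted to the normalized data.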
Nrf2 ARE act – activators of Nrf2 (ARE) signaling; Potency, µM (series often up to 46.1 µM), most hits filed as activators; AREc32 ARE-luciferase reporter (MCF7-derived line), luminescence, 24 h; 410,000 compounds, 0.31% hits; AID 624171; note: nearly all actives have a fitted effect of over 65% in size
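ARE-driven firefly luciferase activity in AREc32 cells measured after a 24 hr compound exposure at 37 deg C, using Steady-Glo reagent and a 30 min room-temperature hold.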
IL2 activator – IL-2 activation. AID 652025. activation, % (series mostly up to about 46 µM). 360,000 compounds, 0.065% hits. IL-2 activation reporter assay, cell-based qHTS; stimulated with anti-CD3/CD4/CD28 beads; in transgenic mouse T cells; in the data active = activation above about 50%; inconclusive = mostly about 30% to 49%
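Unstimulated transgenic mouse T cells, 750 per well, received compound and, after 60 minutes, anti-CD3/anti-CD4 bead plus anti-CD28 stimulation. EGFP and DsRed were quantified after 18 hours.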
p53 reactivator – restores transcriptional activity of mutant p53 | AID 504706 | 320,000 compounds, 0.063% hits | H1299 p53-A138V BP100-luciferase reporter, luminescence, 24 h | Potency, µM (series often up to 92.2 µM), most hits filed as activators; note: nearly all actives have a fitted effect of over 45% in size
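H1299 (p53-null), stable ts p53-A138V + BP100-Luc; 1000 cells/well, Opti-MEM/10% FBS; cpd 4 pt, 1:5; 24 h, 37 deg C, 5% CO2; detection reagent 10 min RT; luminescence.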
A549 viability – kills or reduces viability of A549 cells in Nrf2 counter-screen; A549 ARE-Fluc cells, CellTiter-Fluor viability, 18-24 h; Potency, µM (top dose mostly 46 µM), actives largely listed as inhibitors; 390,000 compounds, 0.16% hits; AID 504648
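Cytotoxicity counterscreen: CellTiter-Fluor fluorescence was measured in A549 ARE_Fluc cells after 18-24 h of compound exposure in a concentration series. The subsequent BugLite luminescent read reports ARE-luciferase activity.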
Numbers stand for hits; - = inactive; ? = inconclusive; . = no result shown; [ ] = remark or other dose. Unless noted, calls come from the whole dose curve; as a rule, active = well fitted curve in the direction sought with a large enough effect; inconclusive = small, poorly fitted or top-dose-only effect, or another doubt; inactive = no such curve, though single readings can be large; an effect the other way counts as inactive or inconclusive.

SMILES	Nrf2 block	BRCA1 expr act	Nrf2 ARE act	IL2 activator	p53 reactivator	A549 viability
COc1ccc(NC(=O)CSc2nc(-c3ccc(F)cc3)[nH]c2-c2ccc(C)cc2)cc1OC	?	.	-	.	.	?
CCC(C)n1c(SCc2ccc(C(C)(C)C)cc2)nc2ccsc2c1=O (configuration not stated)	.	.	-	.	.	-
Cn1cc(Cl)c(C(=O)OCC(=O)Nc2nc(-c3ccc(Br)cc3)cs2)n1	-	11µM	-	-	-	-
O=c1[nH]c(=O)n(-c2ccccc2)c2c1C(C(F)(F)F)(C(F)(F)F)N=C(CCC1CCCCC1)N2	18µM	-	-	-	-	?
Cc1ccc(NC(=O)CN2CCc3cc4c(cc3C2C)OCCCO4)cc1C (configuration not stated)	25.9µM	-	-	-	-	-
Cc1ccc(-c2csc(N)n2)cc1	?	10µM	-	-	.	-
CCOC(=O)Nc1nnc(-c2cccc(OC)c2)s1	?	-	-	-	?	-
O=C(Cn1c(-c2cccs2)cc2ccccc21)NCCCN1CCN(c2cccc(Cl)c2)CC1	-	.	-	.	.	?
COc1ccc(Cl)cc1NC(=O)C1COc2ccccc2O1 (configuration not stated)	-	-	3.5µM	-	-	-
Cc1cc(NC(=O)c2ccccc2)ncc1NC(=O)c1cccs1	?	7.94µM	-	-	-	-
Cc1ccc(N2C(=O)c3ccccc3C2Nc2ccc(S(=O)(=O)N3CCOCC3)cc2)nc1 (configuration not stated)	-	14µM	-	-	-	-
CCSc1nnc(SCC(=O)c2c(N)n(C)c(=O)n(C)c2=O)s1	20.6µM	-	-	-	-	-
CSc1ccc(NC(=O)N2CCC(C(=O)c3ccc(F)cc3)CC2)cc1	16µM	-	-	-	-	-
Cc1ccc(NC(=S)NC2CCSc3ccccc32)cc1C (configuration not stated)	23µM	-	-	-	-	-
Cc1ccccc1Oc1ccc(Oc2ccccc2C)nn1	?	7.08µM	-	-	-	-
COc1ccc(C2Nc3ccccc3C(=O)N2Cc2ccccc2)cc1COc1ccccc1OC (configuration not stated)	-	.	.	.	.	-
N#CC(Sc1ccccn1)c1ccc(Cl)cc1 (configuration not stated)	13µM	-	-	-	-	-
CC1CCN(C(=O)c2cc(-c3ccccc3O)on2)CC1	?	?	-	-	?	-
Cc1ccc(NS(=O)(=O)c2cc3c(cc2Cl)NC(=O)CO3)cc1C	-	.	.	.	.	-
O=C(C1CCC1)N1CCN(c2ccnc3cc(Cl)ccc23)CC1	-	-	-	-	-	-
COc1cccc(C(=O)c2cc3cc(Cl)ccc3[nH]2)c1	?	-	-	-	.	-
CC(Cc1cccs1)NC(=O)c1cccs1 (configuration not stated)	?	?	-	-	-	-
Cn1c(/C=C/c2ccc(Cl)cc2Cl)c([N+](=O)[O-])c(=O)n(C)c1=O	25.9µM	-	?	-	-	?
O=S(=O)(Nc1cccc2cccnc12)c1cccs1	18µM	-	.	.	.	?
CCc1ccc(OCC(=O)NNC(=S)NC(=O)C2CCCCC2)c(Br)c1	-	-	-	-	?	-
SMILES	Nrf2 block	BRCA1 expr act	Nrf2 ARE act	IL2 activator	p53 reactivator	A549 viability
CCOCCCNc1nc2ccccc2[nH]1	-	-	-	-	?	-
Cc1ccnc(OC(C(=O)O)C(OCc2ccccc2)(c2ccccc2)c2ccc(C(F)(F)F)cc2)n1 (configuration not stated)	10µM	-	-	-	-	-
COc1ccc(-c2nnc(NC(=O)c3ccco3)s2)cc1	-	?	-	-	?	-
NC(=O)c1ccccc1NC(=S)NC(=O)c1ccc(Br)o1	?	-	14.1µM	-	?	-
S=C(NCCCN(Cc1ccc(Cl)cc1)c1ccc(Br)cn1)NCc1ccc2nc[nH]c2c1	?	-	.	.	.	-
CCc1nc2nc(C)cc(Nc3ccc(OC)cc3)n2n1	-	.	-	.	.	-
Cc1cccc(C(=O)N2CCNC(=O)C2CC(=O)Nc2ccc(F)cc2)c1 (configuration not stated)	-	-	-	.	.	-
CCc1nnc(NC(=O)C2CCN(C(=O)c3ccco3)CC2)s1	-	-	-	-	-	-

Screening results (PubChem)
